Source: PubChem BioAssay AID620 (Sanford-Burnham Center for Chemical Genomics, 2007)
In all, about 87,000 compounds went through this assay and about 360 (0.41%) were called active. Shown is part of a subset that was picked to be rich in actives. A number with no mark means an inactive call. Rule as the data show it: active = cytotoxicity above about 50%; inactive = the rest.

Test: HT1080 cell viability loss – fluorescence readout (AID 620);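 also: cells exposed to compound overnight then 4 h with Alamar Blue; 0% = vehicle DMSO and 100% = killing control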
Conditions: at 10 µM, stronger effect = higher value

Row | SMILES | cytotoxicity
1 | COc1ccc(-c2cc(C(F)(F)F)nc(S(C)(=O)=O)n2)cc1 | 11.7%
2 | CCc1cn([C@H]2C[C@H](O)[C@@H](CO)O2)c(=O)[nH]c1=O | -0.3%
3 | CC(=O)N1CCn2c3c(c(=O)c4cc(C)ccc42)CCC31 (configuration not stated) | -5.9%
4 | O=C(N1CCOCC1)C12CC3CC(C1)CC(C(=O)N1CCOCC1)(C3)C2 | -17.8%
5 | COc1ccc(-c2noc(CN3CCCCC3)n2)cc1OC | 11.9%
6 | CC1(C)OC(=O)N(c2ccccc2)C12C=Cc1cc(Br)ccc1O2 (configuration not stated) | -10.5%
7 | CCCSc1ccc2nc(NC(=O)OC)[nH]c2c1 | 40%
8 | COc1ccc([C@H]2[C@@H](C#N)[C@H](C#N)N3CCCN23)cc1 | 5.9%
9 | CCN1CCN(C(=O)Cn2ncc3ccsc3c2=O)CC1 | -5.8%
10 | CCOC(=O)c1ccc(N=CC2=C(O)CC(c3ccco3)CC2=O)cc1 (configuration not stated) | -1.5%
11 | Cc1onc(-c2ccccc2)c1C(=O)Nc1cc(C(F)(F)F)ccc1N1CCOCC1 | 59.2% (active)
12 | C=CCOc1ccc2nc(NC(=O)OC)[nH]c2c1 | 62.3% (active)
13 | NC(=O)C1CCN(C(=S)c2cccs2)CC1 | 8.7%
14 | CN1CCN(c2ccc(Cl)cc2NS(=O)(=O)c2ccccc2Cl)CC1 | -1.9%
15 | Cc1cc(C)cc(C(=O)N2CC(C)OC(C)C2)c1 (configuration not stated) | -14.9%
16 | CCCCCCCCCC(=O)OCC(O)CO (configuration not stated) | -10.7%
17 | CCOC(=O)c1[nH]c(C)c(C(=O)Nc2cccc(Cl)c2C)c1C | 33.8%
18 | COc1ccc2c(c1)c(=O)oc1cc(OCC(=O)N3CCCC(C)C3)ccc12 (configuration not stated) | -1.8%
19 | CSCC[C@H](Nc1ncnc2sc(C)c(C)c12)C(=O)O | -6%
20 | COCCNC(=O)c1cc2c(=O)n3cccc(C)c3nc2n(Cc2ccncc2)c1=N | 17.6%
21 | CCCCS(=O)(=O)/C=C\C1C2C=CC(C2)C1S(=O)(=O)CCCC (configuration not stated) | -14.4%
22 | COc1ccc(CCN/C=C2/CC(=O)NC2=O)cc1OC | 0.2%
23 | COc1ccc2cc3c(N)c(C(=O)N4CCCC4)sc3nc2c1 | 3.4%
24 | Cn1c(C(=O)N2CCC(C(=O)N3CCOCC3)CC2)cc2sccc21 | 4.3%
25 | O=c1cc(N2CCN(Cc3ccccc3)CC2)[nH]c(=O)n1-c1cccc(C(F)(F)F)c1 | 12.7%

Row | SMILES | cytotoxicity
26 | O=C(NCC(c1cccs1)N1CCOCC1)c1ccco1 (configuration not stated) | 9%
27 | CCc1cc2c(=O)n(Cc3ccco3)c(SCC(=O)N3CCCc4ccccc43)nc2s1 | -1.5%
28 | O=C(NCc1ccc2c(c1)OCO2)c1nn(-c2ccccc2)c(=O)c2ccccc12 | -4.7%
29 | O=C1C2CC=C(Cl)CC2C(=O)N1c1ncn[nH]1 (configuration not stated) | -1.3%
30 | CCOc1ccc(S(=O)(=O)N2c3ccccc3CC2C)cc1 (configuration not stated) | 74.1% (active)
31 | CCOc1cc(/C=N/n2cnnc2)c(Br)cc1O | 62.2% (active)
32 | O=C(Cc1cn2ccsc2n1)OCc1nc2ccccc2s1 | -1.1%
33 | CC1=CC(=O)C=C(C)C1=NOS(=O)(=O)c1ccccc1 | 51.3% (active)
34 | COc1ccccc1N1CCN(C(=O)C2CCN(S(=O)(=O)c3ccccc3)CC2)CC1 | -0.7%
35 | CCOc1c(OC)cccc1C1CC(=O)Nc2cc3c(cc21)OCCO3 (configuration not stated) | -3.8%
36 | CCOC(=O)c1[nH]c(C)c(C(=O)Nc2cc(OC)ccc2OC)c1C | 58% (active)
37 | CCOc1ccc2nc3sc(C(=O)N4CCN(C)CC4)c(N)c3cc2c1 | -19.5%
38 | O=C(Nc1cccc(-c2cc3ccccc3oc2=O)c1)c1ccc(Br)o1 | -1.6%
39 | O=C(Nc1cccnc1)c1cc(-c2ccccc2)on1 | 8.8%
40 | CC(=O)c1cccc(NC(=O)c2cc3ccccn3n2)c1 | 6.1%
41 | CCCOc1ccccc1C1CC(=O)Nc2cc3c(cc21)OCCO3 (configuration not stated) | 58.6% (active)
42 | COc1cccc(N2CCN(C(=O)c3[nH]c(C)c(C(C)=O)c3C)CC2)c1 | 51% (active)
43 | O=C(N/N=C/C(Br)=C/c1ccccc1)c1n[nH]c2c1CCC2 | 66.4% (active)
44 | CCn1c(CC(=O)Nc2ccc(C)c(Cl)c2)nnc1SCC(=O)Nc1nc(C)cs1 | -12.9%
45 | COc1ccc(C(N)=O)cc1N | 2.5%
46 | O=C(CN1CCc2ccccc2C1)Nc1ccccc1N1CCCCCC1 | -18.8%
47 | CCCOc1ccc2nc(NC(=O)OC)[nH]c2c1 | 64.1% (active)
48 | COc1ccccc1NC1=NC(c2ccc(Cl)cc2)N=C(N)N1 (configuration not stated) | 60.5% (active)
49 | CC1(C)CC2CC(C)(CN2C(=O)Cc2ccccc2)C1 (configuration not stated) | -25%
50 | Cc1ccc(NC(=O)Cn2nnc(-c3ccccc3NC(=O)c3cccs3)n2)cc1 | 61.8% (active)

Row | SMILES | cytotoxicity
51 | COc1ccc(N2CCN(C(=O)c3ccc(CS(=O)(=O)c4ccc(OC)cc4)o3)CC2)cc1 | -8.4%
52 | Cc1oc(C(=O)O)cc1COc1ccc2c(C)cc(=O)oc2c1 | -7.7%
53 | CN(C)S(=O)(=O)c1ccc(S(=O)(=O)N(CC(=O)Nc2ccccc2)Cc2ccco2)cc1 | 4.9%
54 | O=C(CCN1C(=O)C2C3C=CC(C3)C2C1=O)N1CCN(c2ccc(F)cc2)CC1 (configuration not stated) | 0.6%
55 | N#CC1=C(N)Oc2c(ccc3cccnc23)C1c1cccnc1 (configuration not stated) | 39.8%
56 | CC(C)CNS(=O)(=O)c1ccc(CCC(=O)N2CCOCC2)cc1 | 2.1%
57 | O=C1CC(c2cccs2)c2cc3c(cc2N1)OCCO3 (configuration not stated) | -3.6%
58 | CCCOc1ccccc1C1CC(=O)NC2=C1C(=O)CCC2 (configuration not stated) | 39.4%
59 | CCC(C)[C@H](NC(=O)NCc1cccs1)C(=O)O (some centres not stated) | 8.7%
60 | CC(=O)N1CCc2cc(C(=O)CN3CCCCC3)ccc21 | -6.3%
61 | CC1=CC(C)(C)N(S(=O)(=O)c2ccc(C)cc2)c2cc(C)ccc21 | 63.7% (active)
62 | CCOC(=O)c1c(C)[nH]c2cc(Br)c(OC)cc12 | -9%
63 | COc1ccc(C2C3=C(Nc4ncnn42)c2ccccc2CC3)cc1OC (configuration not stated) | -2.9%
64 | COc1ccc(NC(=O)/C(Cl)=C(/Cl)S(=O)Cc2ccccc2)cn1 (configuration not stated) | 95.5% (active)
65 | CCC(C)OC(=O)c1[nH]c2c(c1C)C(=O)CC(c1ccc(N(C)C)cc1)C2 (configuration not stated) | -1.9%
66 | N#CC1=C(N)Oc2cc(O)ccc2C1c1cccs1 (configuration not stated) | -3.3%
67 | COc1ccc(CNC(=O)CSc2nc(-c3ccccc3)cc(-c3cccs3)c2C#N)cc1 | -13.6%
68 | COc1cc(NC(=O)c2cccs2)c(C(=O)OCC(=O)NCc2ccccc2)cc1OC | 9.6%
69 | COCCNC(=O)CN(Cc1ccc2c(c1)OCO2)C(=O)CCC(=O)Nc1nccs1 | -8.1%
70 | c1ccc(-c2nnc(-c3ccccn3)nc2NC2CCCCC2)cc1 | 50.7% (active)
71 | Cn1c(=O)c2c(nc(SCCCC#N)n2Cc2c(F)cccc2Cl)n(C)c1=O | 1.4%
72 | Cc1ccc(NC(=O)CSc2nc(-c3ccco3)cc(C(F)(F)F)n2)cc1C | -8.6%
73 | CCOC(=O)c1c(C)cc(=O)oc1C | -21.5%
74 | Cn1c(=O)c2c(nc(NCCc3ccccc3)n2Cc2ccc(F)cc2)n(C)c1=O | 0.4%
75 | Cc1cc(C)c(C)c(S(=O)(=O)NCC(=O)N2CCCC2)c1C | 6.8%

Row | SMILES | cytotoxicity
76 | Cc1ccccc1Cc1c(C)nc2nc(SCC(=O)NCc3ccco3)nn2c1C | -13.4%
77 | CCn1cnc2cc(NCc3nc4ccccc4n3C)ccc21 | 1.7%
78 | O=C(CCl)N(c1ccc(Cl)cc1)c1c[nH]c2ccccc12 | 100% (active)
79 | N#CC1=C2SCC(O)(c3ccccc3)N2C(=O)CC1c1ccccc1 (configuration not stated) | 63.1% (active)
80 | Cc1cc(C(=O)COc2cccc(-n3cnnn3)c2)c(C)n1-c1ccccc1 | 27%
81 | CCC1CCCN1Cn1cnc2c([nH]c3ccccc32)c1=O (configuration not stated) | 2.5%
82 | Fc1ccc(C2=Nn3c(nnc3-c3n[nH]c4c3CCC4)SC2)cc1 | 5.8%
83 | COc1ccccc1NC(=O)Cn1nc(C(F)(F)F)c2c1CCCC2 | -0.3%
84 | COc1cc(NC(=O)CN2C(=O)NC(C)(CC(C)C)C2=O)cc(OC)c1 (configuration not stated) | -7.9%
85 | N#CC1C(C#N)N2CCCN2C1c1ccc(Cl)cc1 (configuration not stated) | -17.9%
86 | O=C(CCn1c(=O)sc2ccccc21)NCCN1CCOCC1 | 4.4%
87 | CCSc1nccc(-c2nn(-c3ccc(C)cc3)ccc2=O)n1 | 29%
88 | O=C(Nc1ccc(CN2CCOCC2)cc1)c1cc2ccccc2o1 | 8.9%
89 | Cc1cc(C)c(C)c(S(=O)(=O)NCc2ccco2)c1C | 24.4%
90 | O=S(=O)(c1ccc(N2CCC(c3ccc(Cl)cc3)=N2)cc1)N(CCO)CCO | -11.6%
91 | Cc1cc(C)cc(N(CC(=O)N2CCN(Cc3ccccc3)CC2)S(=O)(=O)c2c(C)noc2C)c1 | -0.8%
92 | N#CC1=C(c2ccccc2)N=P(N2CCOCC2)(N2CCOCC2)N=C1N1CCOCC1 | -10.4%
93 | O=C(NCc1ccccc1)C1CCN(S(=O)(=O)N2CCCCCC2)CC1 | -5.9%
94 | COc1ccccc1NC(=O)N1CCC(c2nc3cc(C)c(C)cc3[nH]2)CC1 | 72.8% (active)
95 | N#CCSc1nnc(Cc2cccs2)n1C1CCCCC1 | 11.1%
96 | Cc1ccc(Nc2cc(C)nn2-c2nc(C)cc(C)n2)cc1 | -13.7%
97 | CCOC(=O)C1=C(C)NC2=C(C(=O)CC(c3cccs3)C2)C1c1cccs1 (configuration not stated) | 5.7%
